This is a sample that favours compounds with a hit; in the whole collection about 4.1% have one here.
DAX1 inh-1: blocks DAX1 repression of SF-1 activated StAR promoter | actives 1.1% (n = 370,000) | inhibition, % at 6.8 µM | AID 652010 | HEK293T StAR-luciferase reporter, SF-1/DAX-1 repression relief;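 active = inhibition above the mean over all tested compounds plus 3 SD, cut at about 3.6% in these data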;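 also: higher inhibition means more luminescence from relief of DAX-1 repression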
hgDAF12 agonist: hgDAF-12 agonism, primary luciferase screen; HEK293 GAL4-hgDAF12 UAS-luciferase reporter, agonist luminescence; normalized to butyrate control; actives 1.8% (n = 370,000); activation, % at 6.8 µM; AID 687014;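 active = activation above a cutoff set at the mean of all screened compounds plus 3 SD, cut at about 10% in these data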
ssDAF-12 act: activates DAF-12 receptor from parasite S. stercoralis | AID 652126 | activation, % at 6.8 µM | HEK293 ssDAF-12/GRIP1 lit1-tk-luc reporter, luminescence; % of 3 µM dafachronic acid response | actives 1% (n = 370,000);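 active = activation above the mean over all tested compounds plus 3 SD, cut at about 0.9% in these data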
hcDAF-12 act: activates DAF-12 receptor from parasite H. contortus; actives 1.4% (n = 370,000); activation, % at 6.8 µM; HEK293 hcDAF-12 lit1-tk-luc reporter, luminescence; 0% DMSO, 100% Δ7-dafachronic acid; AID 652067;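 active = activation above the mean of all tested compounds plus 3 SD, cut at about 5.5% in these data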
DAX1 inh-2: inhibitors of human orphan nuclear receptor DAX1 (NR0B1); inhibition, % at 6.75 µM; HEK293 Gal4-DAX1 luciferase reporter, luminescence; actives 0.99% (n = 340,000);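 active = inhibition above the mean over all tested compounds plus 3 SD, cut at about 4.2% in these data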;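 also: inhibition shows as a rise in luminescence from relieved DAX1 repression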
Target sequence (P51843 207-470 limits assumed): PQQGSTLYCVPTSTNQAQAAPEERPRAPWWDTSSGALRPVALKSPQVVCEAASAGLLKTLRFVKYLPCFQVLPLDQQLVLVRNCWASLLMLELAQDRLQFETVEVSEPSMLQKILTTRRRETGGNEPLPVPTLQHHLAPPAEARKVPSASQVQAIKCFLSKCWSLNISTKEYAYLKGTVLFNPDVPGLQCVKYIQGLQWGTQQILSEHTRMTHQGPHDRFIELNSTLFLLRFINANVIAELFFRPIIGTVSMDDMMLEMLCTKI
hgDAF12 ag: hgDAF-12 agonism, confirmation assay | shares compounds with hgDAF12 agonist | HEK293 GAL4-hgDAF12 luciferase reporter, agonist mode; percent of butyrate response | activation, % at 6.8 µM | actives 80% (n = 3,300);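 active = mean activation over triplicate wells above the hit cutoff derived from the earlier primary screen, cut at about 11% in these data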
LXR ag 2: LXR-beta agonism as DAF-12 counter-screen | shares compounds with hgDAF12 agonist | HEK293 Gal4-LXR luciferase reporter, 24 h | activation, % at 6.8 µM | 3,300 tested, under 10 active | AID 743051;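 active = mean activation of the triplicate above a set limit carried over from the primary screen, none filed active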
Target sequence (P55055 whole entry, looked up, the tested form may be a part): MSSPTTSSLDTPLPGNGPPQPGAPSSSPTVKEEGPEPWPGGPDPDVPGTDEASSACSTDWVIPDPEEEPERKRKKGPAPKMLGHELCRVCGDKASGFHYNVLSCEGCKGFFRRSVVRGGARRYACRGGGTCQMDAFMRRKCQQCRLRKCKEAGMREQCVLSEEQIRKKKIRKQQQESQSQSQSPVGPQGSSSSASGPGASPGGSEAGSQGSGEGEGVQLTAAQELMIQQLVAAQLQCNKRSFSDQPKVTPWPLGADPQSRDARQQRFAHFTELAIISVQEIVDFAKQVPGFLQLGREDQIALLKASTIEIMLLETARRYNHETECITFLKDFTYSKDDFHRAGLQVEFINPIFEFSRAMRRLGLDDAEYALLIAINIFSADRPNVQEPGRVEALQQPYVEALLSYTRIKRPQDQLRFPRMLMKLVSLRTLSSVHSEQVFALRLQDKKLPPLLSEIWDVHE
A number is an active result; 0 = inactive; - = not tested or not shown.

SMILES | DAX1 inh-1 | hgDAF12 agonist | ssDAF-12 act | hcDAF-12 act | DAX1 inh-2 | hgDAF12 ag | LXR ag 2
C[C@@H]1CN([C@@H](C)CO)C(=O)CCCn2cc(nn2)CO[C@H]1CN(C)C(=O)Nc1ccc2c(c1)OCO2 | 0 | 0 | 0 | 0 | - | - | -
COc1cc([N+](=O)[O-])ccc1NC(=O)c1cccc(NC(=O)C(C)C)c1 | 0 | 0 | 0 | 0 | 0 | - | -
O=S(=O)(c1ccccc1)n1c(CN2CCOCC2)nc2ccccc21 | 0 | 0 | 0 | 0 | - | - | -
CC1CCC(=NNC(=O)c2ccccc2-n2cccc2)CC1 (centres undefined) | 0 | 0 | 0 | 0 | 0 | - | -
O=C(CSc1ccccc1)Nc1ccc(-c2nc3ccccc3[nH]2)cc1 | 0 | 15.8 | 0 | 0 | 0 | 12.6 | 0
Cc1cnc(NC(=O)C2CCCO2)s1 (centres undefined) | 0 | 14.6 | 0 | 0 | 0 | 0 | 0
O=C(NCCc1ccccc1)c1cc(-c2ccco2)on1 | 0 | 45.9 | 0 | 5.6 | 0 | 52.7 | 0
CCc1noc(C)c1C(=O)NCCc1ccc(F)cc1 | 0 | 0 | 0 | 0 | 0 | - | -
Cc1onc(C(=O)N2CCN(C(c3ccc(F)cc3)c3ccc(F)cc3)CC2)c1[N+](=O)[O-] | - | 0 | 0 | 0 | - | - | -
O=C(c1ccc(F)cc1Cl)N(Cc1ccccn1)CC1CCCO1 (centres undefined) | 0 | 31 | 0 | 0 | - | 0 | 0
COc1ccc(CN2C(=O)N3Cc4ccc(C)cc4C3CS2(=O)=O)cc1 (centres undefined) | 0 | 0 | 0 | 0 | - | - | -
CCCc1cn(-c2ccc3c(c2)[C@]2(CC(=O)N(C)C2c2ccccc2)C(=O)N3CC(C)C)nn1 (some centres undefined) | 0 | 0 | 0 | 0 | - | - | -
O=P(c1ccccc1)(c1ccccc1)C(c1ccccn1)P(=O)(c1ccccc1)c1ccccc1 | 0 | 0 | 0 | 0 | - | - | -
C[C@H]1[C@@H](NCc2cccs2)CC[C@@]23CCCN2C(=O)CCC[C@@H]13 | - | 0 | 0 | 0 | - | - | -
CN1CCN(c2ccc(NC(=O)c3ccc4c(c3)OCCO4)cc2)CC1 | 0 | 16.8 | 0 | 6.1 | 0 | 11.1 | 0
Cc1ccc(Cc2c(-c3ccco3)nc3c4ccccc4ccn23)cc1 | 0 | 0 | 0 | 0 | - | - | -
COC(=O)[C@]12C[C@H](CC(=O)NCCc3ccccc3OC)C(=O)N(Cc3cccc4ccccc34)C1=C[C@H](COCc1ccccc1)O[C@@H]2C | 0 | 0 | 0 | 0 | - | - | -
COC1=C/C(=C/c2c(N)n3nc(-c4ccc(C)cc4)sc3nc2=O)C=CC1=O | 0 | 13 | 0 | 6.2 | 0 | 0 | 0
CCOC(=O)N1CCN(C(=O)C[C@H]2C[C@@]3(C(=O)OC)C(=C[C@H](C(C)C)O[C@@H]3C3CC3)N(Cc3ccco3)C2=O)CC1 | 0 | 0 | 0 | 0 | - | - | -
Cc1cc(NC(=O)CSc2nc3c(cc2C#N)CCC3)no1 | 0 | 13 | 0 | 0 | 4.7 | 15 | 0
COc1ccc(C2CC(c3ccc(C)o3)=NN2C(C)=O)cc1 (centres undefined) | 0 | 0 | 0 | 0 | 0 | - | -
Cc1ccsc1/C=C1\Oc2cc(O)ccc2C1=O | 4.5 | 24.0 | 0 | 0 | 0 | 0 | 0
COc1ccc(-c2nc3ccccc3c(=O)n2Cc2ccccc2)cc1COc1ccc(NC(C)=O)cc1 | - | 0 | 0 | 0 | - | - | -
O=C(CCn1nnc2ccccc21)N1CCN(c2ccccc2)CC1 | 0 | 0 | 0 | 0 | 0 | - | -
COCCNC(=O)/C(C#N)=C/c1cc(C)n(-c2ccc(C)cc2)c1C | 0 | 22 | 0 | 6.1 | 0 | 15 | 0
SMILES | DAX1 inh-1 | hgDAF12 agonist | ssDAF-12 act | hcDAF-12 act | DAX1 inh-2 | hgDAF12 ag | LXR ag 2
O=C(NNC(=S)Nc1ccc(Cl)cc1)c1cccs1 | 0 | 14 | 0 | 0 | 0 | 0 | 0
COc1cc(/C=N/O)ccc1OCc1ccccc1Cl | 0 | 14.1 | 0 | 0 | 0 | 16.4 | 0
CCCCOCC1CN(CCCC)S(=O)(=O)c2c(cccc2N2CCCC2)O1 (centres undefined) | 0 | 0 | 0 | 0 | - | - | -
O=C(Nc1cccc([N+](=O)[O-])c1)c1ccccc1 | 0 | 0 | 0 | 0 | 0 | - | -
CC(COc1ccccc1C#N)CN1CCC(C(O)(c2ccccc2)c2ccccc2)CC1 (centres undefined) | 0 | 0 | 0 | 0 | - | - | -
Cc1ccc(S(=O)(=O)NCC(=O)N2CCN(c3ccccn3)CC2)s1 | 0 | 0 | 0 | 0 | - | - | -
Cc1ccccc1NC(=O)NCCc1ccc(Cl)cc1 | 0 | 0 | 0 | 0 | 0 | - | -
CCC(/C=N/NC(=O)c1ccccc1F)CC | 0 | 18 | 0 | 0 | 5.3 | 0 | 0
O=[N+]([O-])c1cccc(-n2nnnc2CN2CCCC2)c1 | 0 | 0 | 0 | 0 | 0 | - | -
O=C(Nc1ccccn1)c1ccc(Br)s1 | 0 | 16.4 | 0 | 0 | 0 | 13.4 | 0
Cc1cc(C(=O)Nc2ccc3c(c2)OCCO3)ccc1[N+](=O)[O-] | 0 | 18.2 | 0 | 0 | 0 | 12.1 | 0
C=CCNc1nc(-c2ccc(Cl)cc2)cs1 | 0 | 14 | 0 | 0 | 0 | 15 | 0
C/C(=N/NC(=O)c1ccccc1)c1ccc(NC(=O)C(F)(F)F)cc1 | 0 | 14.5 | 0 | 0 | 0 | 0 | 0
NC(=O)C1=CN([C@@H]2O[C@H](COP(=O)(O)OP(=O)(O)OC[C@H]3O[C@@H](n4cnc5c(N)ncnc54)[C@H](O)[C@@H]3O)[C@@H](O)[C@H]2O)C=CC1 | 0 | 0 | 0 | 0 | - | - | -
Cc1cc(C(=O)Nc2cnc3ccccc3c2)ccc1[N+](=O)[O-] | 0 | 14.9 | 0 | 0 | 0 | 16.9 | 0
COc1ccc(C2C(C(=O)N3CCN(c4ccccc4C)CC3)CC(=O)N2c2ccc(OC)cc2)cc1 (centres undefined) | 0 | 0 | 0 | 0 | - | - | -
CC(=O)c1ccc(NC(=O)/C(Cl)=C/c2ccccc2)cc1 | 0 | 17 | 0 | 0 | 0 | 12 | 0
COc1ccc(-n2c(SCC(=O)NCC3CCCO3)nnc2-c2ccncc2)cc1 (centres undefined) | 0 | 0 | 0 | 0 | - | - | -
Cc1ccc(C(=O)Nc2ccc3c(c2)OCCO3)cc1 | 0 | 0 | 0 | 0 | 0 | - | -
O=C(Nc1nccs1)c1cn2ccccc2n1 | 0 | 15 | 0 | 5.8 | 0 | 14 | 0
Cc1ccccc1NC(=O)c1cnc2ccccn2c1=O | 4.2 | 16 | 0 | 0 | 0 | 16 | 0
Cc1nc(NC(=O)c2ccc3c(c2)OCO3)ccc1Br | 0 | 15.8 | 0 | 0 | 4.3 | 13.8 | 0
O=C(c1cnsn1)N1CCC(CO)(Cc2cccc(F)c2)CC1 | 0 | 15.2 | 0 | 0 | 0 | 0 | 0
CCc1ccc(NC2=NCC(c3ccccc3)S2)cc1 (centres undefined) | 0 | 13.4 | 0 | 0 | 0 | 11.1 | 0
O=C(Nc1ccc(F)cc1F)Nc1ccc(F)cc1F | 0 | 0 | 0 | 0 | 0 | - | -
O=C(Nc1ccccn1)c1ccc(C(=O)Nc2ccccn2)cc1 | - | - | - | - | 0 | - | -
COc1cccc(-c2noc(-c3ccc(Br)o3)n2)c1 | 4.4 | 15.8 | 0 | 0 | 0 | 17.2 | 0
Cc1cc(/C=N/NC(=O)c2ccccc2F)c(C)n1-c1ccccc1 | 0 | 14 | 0 | 0 | 0 | 17 | 0
CCCC(CCC)=NNC(=O)c1ccccc1F | 0 | 16 | 0 | 0 | 0 | 0 | 0
